RTF Ca sens act = cardiac RTF calcium sensitivity activators, primary screen, biochemical, IANBD-TnC fluorescence, EC20 calcium. Troponin I, cardiac muscle (Homo sapiens) + Troponin T, cardiac muscle (Homo sapiens) + …. IANBD-labeled TnC RTF fluorescence at EC20 calcium; 0% EC20 calcium, 100% full calcium. activation, % at 7.2 µM. 340,000 tested, 0.24% active. AID 493008, 2010;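 active = activation above the mean over all tested compounds plus 3 SD, cut at about 30% in these data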;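 note: rise in fluorescence read as greater calcium sensitivity of cardiac thin filaments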
RTF Ca sens inh = cardiac RTF calcium sensitivity inhibitors, primary screen, biochemical, IANBD-TnC fluorescence, EC70 calcium; Troponin I, cardiac muscle (Homo sapiens) + Troponin T, cardiac muscle (Homo sapiens) + …; IANBD-labeled cardiac RTF, Ca2+ fluorescence; inhibition, % at 7.15 µM; 340,000 tested, 0.12% active; AID 493244, 2011;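 active = inhibition above the mean inhibition of all tested compounds plus 3 SD, cut at about 17% in these data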;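 note: assay run at fixed EC70 calcium of 1.6 mM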
IDE inh = human IDE inhibitors in live cells, primary screen, fluorescence polarization, HEK cells, FAbetaB substrate; inhibition, % at 5.59 µM; 320,000 tested, 0.41% active; FAbetaB cleavage; AID 434962, 2010;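 active = percent inhibition above the average of all tested compounds plus 3 SD, set per screening campaign, cut at about 16% in these data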;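 note: IDE supplied by intact live HEK cells; FP after avidin binding of uncleaved biotin substrate so inhibition keeps polarization high; 0% = DMSO wells and 100% = 60 µM reference IDE inhibitor Ii1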
Target sequence (P14735 whole entry, looked up): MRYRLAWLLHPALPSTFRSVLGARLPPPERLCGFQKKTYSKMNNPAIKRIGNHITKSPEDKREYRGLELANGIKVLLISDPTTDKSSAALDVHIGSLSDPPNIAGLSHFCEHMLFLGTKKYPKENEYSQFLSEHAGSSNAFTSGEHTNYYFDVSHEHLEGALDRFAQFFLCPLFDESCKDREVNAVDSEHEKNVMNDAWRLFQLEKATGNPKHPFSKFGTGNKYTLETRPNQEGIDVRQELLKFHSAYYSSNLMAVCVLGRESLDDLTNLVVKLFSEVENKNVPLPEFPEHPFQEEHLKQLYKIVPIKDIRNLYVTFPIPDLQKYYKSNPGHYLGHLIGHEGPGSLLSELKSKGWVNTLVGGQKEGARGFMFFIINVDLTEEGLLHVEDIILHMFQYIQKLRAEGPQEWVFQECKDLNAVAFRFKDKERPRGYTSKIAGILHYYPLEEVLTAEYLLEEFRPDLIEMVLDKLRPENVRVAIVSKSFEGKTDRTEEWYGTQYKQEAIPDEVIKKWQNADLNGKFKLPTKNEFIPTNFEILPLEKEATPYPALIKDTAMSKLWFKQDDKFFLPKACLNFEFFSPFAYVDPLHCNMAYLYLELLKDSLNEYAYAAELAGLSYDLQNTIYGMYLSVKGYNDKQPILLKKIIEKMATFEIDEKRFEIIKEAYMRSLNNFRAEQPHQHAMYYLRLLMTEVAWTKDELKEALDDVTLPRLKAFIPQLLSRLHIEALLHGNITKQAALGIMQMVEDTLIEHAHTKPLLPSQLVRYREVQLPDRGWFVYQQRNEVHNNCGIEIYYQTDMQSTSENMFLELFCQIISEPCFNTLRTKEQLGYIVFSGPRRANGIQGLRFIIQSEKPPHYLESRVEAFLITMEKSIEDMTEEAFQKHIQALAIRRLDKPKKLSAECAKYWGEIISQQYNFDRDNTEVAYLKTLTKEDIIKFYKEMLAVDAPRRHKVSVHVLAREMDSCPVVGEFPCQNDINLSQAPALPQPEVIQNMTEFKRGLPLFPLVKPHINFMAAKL
Keap1-Nrf2 PPI = Keap1-Nrf2 protein-protein interaction inhibitors, primary screen, biochemical, fluorescence polarization, single point; 340,000 tested, 0.15% active; Keap1 Kelch-Nrf2 peptide fluorescence polarization, 1536-well; inhibition, % at 9.4 µM; Kelch-like ECH-associated protein 1 (Homo sapiens), Q14145; AID 504523, 2011; in the data active = inhibition above about 12%;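 note: human Keap1 Kelch domain with fluorescein labeled Nrf2 9mer peptide probe; 0% = neutral control wells and 100% = peptide positive control; higher means more block of Keap1 binding to Nrf2 peptide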
LANA DNA inh = inhibitors of KSHV C-LANA binding to DNA, primary screen, biochemical, fluorescence polarization, FAM-LBS DNA, MBP-C-LANA, single point | inhibition, % at 9 µM | 340,000 tested, 0.078% active;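 active = highest replicate inhibition at or above 60% at 9 µM, even if other replicates fall short; inactive = all replicates below 60% inhibition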;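 note: 0% = neutral control wells and 100% = 4 µM acridine orange control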
IDE cell activ = human IDE activators in live cells, primary screen, fluorescence polarization, HEK cells, FAbeta-B substrate. AID 493087, 2011. activation, % at 5.96 µM. Insulin-degrading enzyme (Homo sapiens), P14735. 340,000 tested, 0.073% active. FAbeta-B cleavage; 0% vehicle, 100% cell-free pure enzyme wells;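 active = activation above the mean of all tested compounds plus 3 SD, set per screening campaign, cut at about 17% in these data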
IDE cell inh cf = human IDE inhibitors in live cells, confirmation, fluorescence polarization, HEK cells, FAbetaB substrate. shares compounds with IDE inh. FAbetaB cleavage. inhibition, % at 5.59 µM. 1,200 tested, 51% active. AID 435028, 2010;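 active = mean inhibition across triplicate wells above the cutoff set by the earlier primary insulin-degrading enzyme screen, cut at about 16% in these data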;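 note: 0% = DMSO wells and 100% = 60 µM reference IDE inhibitor Ii1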
HEK293 tox = cytotoxicity in HEK cells, cytotoxicity control for IDE inhibitor project, cell-based, luminescence; shares compounds with IDE inh; HEK293 cytotoxicity, ATP luminescence; inhibition, % at 5.59 µM; 1,200 tested, 28% active; AID 449730, 2010; in the data active = inhibition above about 22%;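 note: 0% = vehicle wells and 100% = reference cytotoxic drug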
Active calls of the source: *; i = inactive; / = no result shown; + = active, no number. Compounds with a hit are over-represented: about 0.81% of the library has one in this group of screens.

SMILES	RTF Ca sens act	RTF Ca sens inh	IDE inh	Keap1-Nrf2 PPI	LANA DNA inh	IDE cell activ	IDE cell inh cf	HEK293 tox
CC(NS(=O)(=O)c1cccc(C(=O)NCc2ccncc2)c1)c1ccccc1 (stereo not drawn)	0	-13	-5	0	0	-2	/	/
Clc1ccc(-n2ncc3c(NCC4CCCO4)ncnc32)cc1 (stereo not drawn)	-2	1	7	-3	-1	2	/	/
CCN(CC)c1ccc(/C=C(\C#N)C(=O)NCc2ccco2)cc1	/	/	90*	/	/	/	52*	14
COc1cccc2cc(-c3ccccc3)oc12	/	/	7	/	/	/	/	/
CCCC(=O)N1CCN(c2nc3ccc(CC)cc3s2)CC1	1	3	19*	-7	-1	-10	10	21
O=C(O)c1ccccc1-c1ccc(/C=C2\SC(=O)N(c3ccccc3)C2=O)o1	19	-15	2	-4	2	-6	/	/
Cc1cc(/C=C\c2ccc3cc(N(C)C)ccc3[n+]2C)c(C)n1-c1ccccc1	8	-21	26*	-6	-4	-44	85*	117*
CC(C)[C@H](NC(=O)c1ccc(C(C)(C)C)cc1)C(=O)N1CCN(Cc2ccc3c(c2)OCO3)CC1	-2	0	19*	-3	-2	1	4	53*
CC(=O)Nc1ccc(C2=NNC(=Nc3ccc(S(=O)(=O)N4CCOCC4)cc3)SC2)cc1	8	-6	22*	-4	1	-29	9	15
CCCN1CCc2c(sc(NC(=S)NC(=O)c3ccccc3)c2C#N)C1	31*	-60	39*	-43	-3	-33	9	13
C=CCN1C(=O)/C(=C\c2cccc(OC(=O)c3ccco3)c2)SC1=S	-10	-12	4	-4	2	1	/	/
CN(CC(=O)Nc1cccc(F)c1)C(=O)c1cc(S(=O)(=O)N2CCN(c3ccccc3)CC2)ccc1Cl	-3	4	5	-5	-1	4	/	/
CN(C)S(=O)(=O)c1cccc(-n2sc3ccccc3c2=O)c1	3	-4	94*	1	0	-19	31*	52*
CCn1c2ccc(F)cc2c2nnc(NN)nc21	-8	-14	1	-3	0	-2	/	/
CC1(C)CC(=O)C/C(=N/NC(=O)c2ccc(-c3ccccc3)cc2)C1	-3	-6	18*	4	0	-11	14	5
Cc1cc(=O)n2c(-c3ccc(Cl)cc3)csc2n1	0	-1	-1	-1	1	8	/	/
COc1ccc(/C=N/N2CCN(c3ccc(Cl)cc3)CC2)cc1O	2	1	10	-9	-1	-17	/	/
Cc1ccc(-n2c(SCC(=O)N3CCOCC3)nnc2-c2cccnc2)cc1C	3	-2	19*	2	0	-12	6	8
C#CCOCCOCCOCCNc1nc(N2CCN(C(=O)CCCCCCCCCCNC(=O)Cn3cc(CCCCCN)nn3)CC2)nc(N2CCN(C(=O)CCCCCCCCCCNC(=O)[C@@H](CCC(=O)O)n3cc(CCCCCN)nn3)CC2)n1	2	1	-5	-17	0	2	/	/
Cc1ccc2[nH]c3c(N4CCOCC4)ncnc3c2c1	-1	-2	29*	-5	-2	-11	9	21
CN1C(=O)CSc2ccc(NC(=O)NCCC3=CCCCC3)cc21	-16	-2	17*	-2	-3	-14	10	19
O=C(CCCOc1ccc(Cl)cc1Cl)NCc1ccncc1	6	2	24*	0	0	-22	5	13
O=C(Cc1ccccc1)Nn1c(O)c(/C=C2\C=Nc3ccccc32)sc1=S	58*	-76	62*	4	1	-63	43*	11
O=C1CN(C(=O)CNCc2ccccc2Cl)c2ccccc2N1	-2	-6	3	-3	-2	3	/	/
Cc1ccc(-n2sc3ccccc3c2=O)cc1S(=O)(=O)N1CCCCC1	-2	-4	83*	-4	4	-30	25*	20
SMILES	RTF Ca sens act	RTF Ca sens inh	IDE inh	Keap1-Nrf2 PPI	LANA DNA inh	IDE cell activ	IDE cell inh cf	HEK293 tox
CCOC(=O)c1sc(Nc2nc3c(OC)cccc3s2)nc1C	-2	-32	17*	3	0	-7	7	12
C=CCN(C(=O)CSc1nnnn1C)c1nc(-c2ccccc2)cs1	2	-1	/	1	1	-12	/	/
Cc1ccc(N2CCN(CCc3nc4cc(NC(=O)c5ccco5)ccc4n3C)CC2)cc1	5	-8	19*	2	0	-1	8	21
N#CC1=C(S)N=C(N)C(c2nc(-c3ccccc3)cs2)C12CCCC2 (stereo not drawn)	3	-4	20*	-2	-1	-10	9	6
O=c1c2ccccc2sn1-c1ccc(S(=O)(=O)N2CCCC2)cc1	-9	-1	38*	-5	0	-50	12	22
CCc1cccc2cc3c(N)c(C(=O)Nc4ccc(S(=O)(=O)N5CCCC5)cc4)sc3nc12	22	-61	25*	7	1	-11	18*	31*
COc1ccc2c(c1)c(C(=O)N/N=C/c1cccc(O)c1)c(C)n2C	-5	1	-3	-4	1	4	/	/
COC(=O)c1ccncc1N	3	-20	6	1	1	11	/	/
O=c1c2c([N+](=O)[O-])cc([N+](=O)[O-])cc2sn1Cc1ccccc1	-6	-6	84*	-2	2	-32	24*	92*
COc1ccc(OC)c2sc(N3CCN(C(=O)c4ccc5ncsc5c4)CC3)nc12	-3	3	2	-2	0	4	/	/
Oc1cc(Nc2ccccc2)cc2cccnc12	-7	2	-3	0	3	-1	/	/
COc1c(C(=O)Nc2ccc(CN3CCOCC3)cc2)cc2ccccc2c1Br	1	-3	-7	-5	0	3	/	/
Cc1cc(C)c[n+](C(C)C(=O)c2ccc(-c3ccccc3)cc2)c1 (stereo not drawn)	2	-13	17*	-1	0	-25	13	71*
CCOCCCNc1nc2c(C)cccn2c(=O)c1/C=C1\SC(=S)N(C(C)CC)C1=O (stereo not drawn)	29	-33	17*	-22	-2	-4	80*	9

From PubChem
